We go through 40 compounds from PubChem BioAssay (NCATS).

For assay [1], the target named is Luciferin 4-monooxygenase (Photinus pyralis) (UniProt P08659). Description: Biochemical firefly luciferase enzyme assay for NPC (AID 624030). Also: nearly all actives have a fitted effect of over 70% in size. Also: potency is read from the fitted curve at half-maximal effect. An outline of the steps: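 Direct inhibition of firefly luciferase enzyme (10 nM final, 50 mM Tris Acetate) assessed by luminescence within 5 minutes. Percent activity scaled between DMSO and PTC124 positive control, with concentration-effect curves classified by fit quality and response.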
Luciferin 4-monooxygenase (Photinus pyralis), sequence (P08659 whole entry, looked up): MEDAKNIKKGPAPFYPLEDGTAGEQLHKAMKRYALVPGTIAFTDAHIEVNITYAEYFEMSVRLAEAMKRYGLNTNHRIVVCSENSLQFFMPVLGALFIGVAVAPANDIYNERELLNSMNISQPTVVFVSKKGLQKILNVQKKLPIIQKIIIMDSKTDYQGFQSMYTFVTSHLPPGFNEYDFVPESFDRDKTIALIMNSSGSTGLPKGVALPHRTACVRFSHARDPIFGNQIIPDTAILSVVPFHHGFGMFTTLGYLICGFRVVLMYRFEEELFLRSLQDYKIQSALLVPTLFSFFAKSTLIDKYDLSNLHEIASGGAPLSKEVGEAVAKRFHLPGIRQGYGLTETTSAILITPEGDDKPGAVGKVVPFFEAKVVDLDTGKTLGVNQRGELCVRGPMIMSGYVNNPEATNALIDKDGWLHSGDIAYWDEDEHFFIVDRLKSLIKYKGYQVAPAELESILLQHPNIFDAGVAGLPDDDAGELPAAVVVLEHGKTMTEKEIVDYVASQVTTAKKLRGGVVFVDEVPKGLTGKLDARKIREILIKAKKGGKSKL

Assay [2] can be described thus: S16 Schwann cell viability assay (CellTiter-Glo assay) (AID 624031). Also: nearly all actives have a fitted effect of over 70% in size. Also: potency is read from the fitted curve at half-maximal effect. In short, it runs like this: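 Rat S16 Schwann cells without reporter constructs received compound or DMSO for 24 h at 37 °C under 5% CO2. Cellular ATP was then quantified by CellTiter-Glo luminescence, with vehicle wells defined as 0% activity and cell-free wells as reference.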
Assay [3] can be described thus: S16 Schwann cell PMP22 intronic element firefly luciferase assay (AID 624032). Also: nearly all actives have a fitted effect of over 30% in size. Also: potency is read from the fitted curve at half-maximal effect. An outline of the steps: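 Luciferase reporter of PMP22 intronic-element expression in stably transfected S16 rat Schwann cells, read by ONE-Glo luminescence after 24 h compound exposure at 37 C. Activity scaled between DMSO (0%) and positive-control PTC124; concentration-effect curves quality-classified.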

Assay [4] in a line: S16 Schwann cell PMP22 intronic element beta-lactamase assay (AID 624044; calls by dose curve; also: nearly all actives have a fitted effect of over 15% in size; also: potency is read from the fitted curve at half-maximal effect). In short, it runs like this:
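Beta-lactamase reporter under a PMP22 intronic regulatory element in stable S16 rat Schwann cells; 24 h compound exposure. 460 nm blue signal normalized between DMSO (0%) and potassium clavulanate, with 535 nm FRET tracking viability; curves classed by r2 and response.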

The target in assay [5] is Glutaminase kidney isoform, mitochondrial (Homo sapiens) (UniProt O94925). The assay can be described thus: qHTS for Inhibitors of Glutaminase (GLS): LOPAC Validation (AID 624146).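 Also: glutamate product detected by oxidase and peroxidase coupled Amplex red fluorescence gain; series mostly up to about 46 µM; nearly all actives have a fitted effect of over 60% in size.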 An outline of the steps: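 hKGA in 45 mM KH2PO4 (pH 8.2), 0.02% Tween-20 with compound, then 1mM L-Glutamine (stock as added) plus glutamate oxidase/HRP/Amplex red coupling mix. Fluorescence read initially and after 30 min at RT; signal change reflects glutamate formation.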
Glutaminase kidney isoform, mitochondrial (Homo sapiens), sequence (O94925 whole entry, looked up, canonical isoform): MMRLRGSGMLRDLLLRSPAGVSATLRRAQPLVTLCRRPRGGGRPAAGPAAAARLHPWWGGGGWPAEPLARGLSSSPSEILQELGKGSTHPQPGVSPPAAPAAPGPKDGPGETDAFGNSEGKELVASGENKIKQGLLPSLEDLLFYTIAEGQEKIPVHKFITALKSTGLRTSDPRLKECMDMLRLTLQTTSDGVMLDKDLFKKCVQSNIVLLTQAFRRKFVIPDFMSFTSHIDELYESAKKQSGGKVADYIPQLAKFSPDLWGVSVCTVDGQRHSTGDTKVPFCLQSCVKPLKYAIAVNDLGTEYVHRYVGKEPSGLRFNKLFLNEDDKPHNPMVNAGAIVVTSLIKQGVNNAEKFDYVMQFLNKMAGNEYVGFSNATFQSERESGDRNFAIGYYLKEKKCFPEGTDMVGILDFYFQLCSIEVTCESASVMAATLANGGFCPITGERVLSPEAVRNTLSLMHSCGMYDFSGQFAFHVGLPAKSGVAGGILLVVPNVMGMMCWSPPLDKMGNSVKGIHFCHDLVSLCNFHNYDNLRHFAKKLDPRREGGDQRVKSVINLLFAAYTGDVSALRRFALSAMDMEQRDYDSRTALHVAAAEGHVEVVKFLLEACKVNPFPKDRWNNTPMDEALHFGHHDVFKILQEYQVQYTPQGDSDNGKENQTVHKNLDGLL
(In general: qHTS replaces the single test concentration by a dilution series.)

Assay [6] can be described thus: qHTS of Trypanosoma Brucei Inhibitors: LOPAC Validation (AID 624147). In short, it runs like this:
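ADP (130 uM final) triggers the TbPYK reaction after compound addition; incubation is 45 min at room temperature. Kinase-Glo Plus is then added and luminescence imaged. Normalized data are fitted to concentration-effect curves.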

The target in assay [7] is Glucagon-like peptide 1 receptor (Homo sapiens) (UniProt P43220). The assay can be described thus: qHTS of GLP-1 Receptor Agonists: LOPAC Validation (AID 624148).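 Also: luminescence from a luciferase reporter switched on by cAMP; higher luminescence signal means agonism.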 In short, it runs like this: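 Agonism scored as increased luciferase luminescence driven by cAMP in HEK293 clones carrying GLP-1R. Cells settled 12 hours, received compound for 4-6 hr at 37 deg C, 5% CO2, and were read after 12 min detection reagent at RT.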
Glucagon-like peptide 1 receptor (Homo sapiens), sequence (P43220 whole entry, looked up): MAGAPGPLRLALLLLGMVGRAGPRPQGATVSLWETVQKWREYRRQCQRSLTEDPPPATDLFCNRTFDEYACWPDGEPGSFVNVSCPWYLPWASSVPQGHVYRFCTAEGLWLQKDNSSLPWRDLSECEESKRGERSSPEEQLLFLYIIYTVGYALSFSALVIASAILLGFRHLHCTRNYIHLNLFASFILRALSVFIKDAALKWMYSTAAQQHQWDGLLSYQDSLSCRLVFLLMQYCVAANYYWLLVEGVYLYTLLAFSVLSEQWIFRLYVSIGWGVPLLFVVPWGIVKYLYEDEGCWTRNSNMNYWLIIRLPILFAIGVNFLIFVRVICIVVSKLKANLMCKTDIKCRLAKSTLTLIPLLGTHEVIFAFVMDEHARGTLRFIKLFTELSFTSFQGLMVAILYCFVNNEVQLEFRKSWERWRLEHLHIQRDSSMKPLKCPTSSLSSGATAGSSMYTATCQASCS

Assay [8] is described as follows: qHTS of Nrf2 Activators: LOPAC Validation (AID 624149). An outline of the steps: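 Luciferase signal from ARE activation, read with Steady-Glo after 30 min at room temperature. Compounds were pin-transferred onto AREc32_Fluc cells (1000/well, OPTI-MEM/5% FBS, seeded overnight) and left 24 hr at 37 deg C.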
A short description of assay [9]: HTS Assay for Allosteric Antagonists of the Human D2 Dopamine Receptor: Hit Validation in HTRF (AID 624455).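 Also: stable D1 dopamine receptor cell line scored for blocking the D1 response.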 An outline of the steps: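 Inhibition of the D1-mediated response was measured by HTRF. Cells used were a line stably expressing the D1 dopamine receptor.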

Records with an inconclusive call do not appear. Activity calls are given as the source filed them. Unless noted, calls follow the shape of the dose curve; as a rule, active = well fitted curve in the direction sought with a large enough effect; inconclusive = small, poorly fitted or top-dose-only effect, or another doubt; inactive = no such curve, though single readings can be large; an effect the other way counts as inactive or inconclusive.

As for `O=[N+]([O-])c1ccc([As](=O)(O)O)cc1`, the Potency entry in [1], in [2] and in assay [3] was “inactive” throughout.

`Nc1ccc([N+](=O)[O-])cc1`: the Potency entry in assay [1] is “inactive”.

Take `CC(=O)[O][Hg][c]1ccccc1`: the Potency in [1] is 2.56 µM (active); in [2] it was 0.907 µM (active); in assay [3] it was 1.14 µM (active); in assay [4] it was 14.1 µM (active).

For `COc1cc([C@@H]2c3cc4c(cc3[C@@H](O)C3COC(=O)C32)OCO4)cc(OC)c1O` (stereo not given in full), the Potency result in assay [1] was “inactive”.

`NC(=O)CN1CC(O)CC1=O` (stereo not given): the Potency result in assay [1], in assay [2], in [3], in assay [4], in [5] and in assay [9] was “inactive” in each case. The result in assay [6], in [7] and in assay [8] was inactive.

Regarding `NC1=NC(=O)N2CC12` (stereo not given), the Potency result in [1], in assay [2], in assay [3] and in assay [4] was “inactive” throughout.

For the compound `O=C(Nc1ccccc1-c1ccc(Cl)cc1)c1cccnc1Cl`, the Potency result in assay [1] was “inactive”.

On to `OCCCBr`, for which, in [1], the Potency result was “inactive”.

With `COC(C)(C)CCCC(C)C/C=C/C(C)=C/C(=O)OC(C)C` (stereo not given), the Potency entry in [1], in assay [2] and in [4] was “inactive” each time.

`O=S(=O)(O)C(F)(F)C(F)(F)C(F)(F)C(F)(F)F`: the Potency result in assay [1] was “inactive”.

Take `C#CC1(O)CCC2C3CCC4=CC(=O)CCC4(C)C3CCC21C` (stereo not given): the Potency entry in [1], in assay [2], in [3] and in [4] was “inactive” in each case.

Turning to `COC(=O)c1cncn1C(C)c1ccccc1` (stereo not given), the Potency result in [1], in [2], in [3] and in assay [4] was “inactive” throughout.

With `CC(=O)OCC1=C(C(=O)O)N2C(=O)[C@@H](N)[C@@H]2SC1`, the Potency entry in assay [1], in assay [2] and in assay [4] was “inactive” throughout.

Turning to `CCOCCOC(C)=O`, the Potency result in assay [1] was “inactive”.

For `O=C(O)C(Cl)Cl`, the Potency result in assay [1], in assay [2] and in [3] was “inactive” in each case.

`Cc1cc(O)ccc1Cl`: the Potency result in assay [1], in assay [2] and in assay [3] was “inactive” throughout.

`CCCN1CCC[C@H](c2cccc(O)c2)C1`: the Potency entry in [1], in assay [2], in [3], in assay [4] and in assay [5] was “inactive” in each case. Further, the call in [6], in [7] and in [8] was inactive.

For the compound `CCOP(=O)(NC(C)C)Oc1ccc(SC)c(C)c1` (stereo not given), in assay [1], the Potency entry was “inactive”.

Take `CC(C)NC(C)Cc1ccc(I)cc1` (stereo not given): the Potency result in [1], in [2], in assay [3], in assay [4], in assay [5] and in assay [9] was “inactive” throughout. The call in [6], in assay [7] and in assay [8] was inactive.

Consider `CCCCCCCCCC(CC)c1ccc(S(=O)(=O)O)cc1` (stereo not given), for which the Potency entry in assay [1], in assay [2], in [3] and in assay [4] was “inactive” in each case.

With `Nc1ccc(N=Nc2ccccc2)cc1`, the Potency in assay [1] was 5.26 µM (active).

For `CN(C)[C@@H]1C(=O)C(C(N)=O)=C(O)[C@@]2(O)C(=O)C3=C(O)c4c(O)cccc4[C@@](C)(O)[C@H]3[C@H](O)[C@@H]12`, the Potency result in assay [1], in assay [2], in assay [3] and in assay [4] was “inactive” each time.

In the case of `CCCCc1ccc(C(=O)O)nc1`, the Potency result in [1], in assay [2], in assay [3], in assay [5] and in assay [9] was “inactive” in each case. For the same compound, the compound was classed as inactive in assay [6], in assay [7] and in assay [8].

Turning to `C=CCN1CC[C@]23CCCCC2[C@H]1Cc1ccc(O)cc13` (stereo not given in full), the Potency entry in assay [1], in assay [2], in assay [3], in assay [4], in assay [5] and in assay [9] was “inactive” each time. Further, the call in assay [6], in assay [7] and in assay [8] was inactive.

`COC(=O)[C@@H](N)CCCN=C(N)N[N+](=O)[O-]`: the Potency entry in assay [1], in [2], in assay [3], in assay [4], in [5] and in [9] was “inactive” throughout. Moreover, the call in [6], in assay [7] and in assay [8] was inactive.

`O=[N+]([O-])c1cc([N+](=O)[O-])c2ccccc2c1`: the Potency result in [1] is “inactive”.

With `c1ccc(C2(c3ccccc3)CC2C2=NCCN2)cc1` (stereo not given), the Potency result in assay [1], in [2], in assay [3], in [4], in assay [5] and in assay [9] was “inactive” throughout. Moreover, the result in assay [6], in assay [7] and in assay [8] was inactive.

As to `S=C(SSC(=S)N1CCCCC1)N1CCCCC1`, the Potency in assay [1] is 8.09 µM (active).

Consider `Cc1ccc(Cl)c(O)c1`, for which the Potency entry in assay [1], in [2] and in assay [3] was “inactive” in each case.

For `C1CCC(NC2CCCCC2)CC1`, the Potency result in assay [1], in [2] and in assay [3] was “inactive” in each case.

Turning to `O=C(O)COc1ccccc1`, the Potency result in [1], in assay [2] and in assay [3] was “inactive” throughout.

As for `CCCN(CCC)[C@@H]1CCc2ccc(O)cc2C1`, the Potency entry in assay [5] is “inactive”. In addition, the compound was called inactive in [6], in [7] and in assay [8].

Consider `CN[C@@H]1C[C@@H](c2ccc(Cl)c(Cl)c2)c2ccccc21`, for which the Potency entry in assay [1] and in assay [9] was “inactive” each time. For the same compound, the result in assay [6], in assay [7] and in [8] was inactive.

For `C[C@]12N[C@H](Cc3ccccc31)c1ccccc12`, the Potency result in assay [1], in [5] and in assay [9] was “inactive” in each case. In addition, the call in [6], in assay [7] and in assay [8] was inactive.

`O=C(Nc1ccc(Oc2ccc(Cl)cc2)c(Cl)c1)c1cc(I)cc(I)c1O`: in [3], the Potency was 10.2 µM (active).

On to `S=C(NC1CCCCC1)N1CCC(c2cnc[nH]2)CC1`, for which the Potency result in [5] and in [9] was “inactive” throughout. Moreover, the outcome in [6], in assay [7] and in assay [8] was inactive.

In the case of `NC(CCP(=O)(O)O)C(=O)O` (stereo not given), the Potency entry in assay [5] and in assay [9] was “inactive” throughout. In addition, the compound was called inactive in assay [6], in [7] and in assay [8].

Turning to `O=C(N[C@H]1CN2CCC1CC2)c1ccc(Cl)cc1`, the Potency result in [5] and in assay [9] was “inactive” throughout. Further, the compound was called inactive in [6], in assay [7] and in assay [8].

With `NCCc1c[nH]c2ccc(O)cc12`, the Potency result in [5] and in assay [9] was “inactive” throughout. Moreover, the call in assay [6], in [7] and in [8] was inactive.

For the compound `C[C@]12CCC3C(CC[C@H]4C[C@H](O)CC[C@]34C)C1CC[C@@H]2C(=O)CO` (stereo not given in full), the Potency entry in assay [5] and in assay [9] was “inactive” throughout. Besides, the outcome in assay [6], in [7] and in assay [8] was inactive.
